# Measured values reported in ChEMBL document CHEMBL3988442, “University of Dundee, Small-Polar-MMV Screening Library” (2021).
# The campaign covered roughly 48,000 compounds. About 13,000 (27%) showed an effect of 50% or more. This is one part of the list.
# System: Wolbachia pipientis
# Experiment: Anti-Wolbachia Cell-Based Screen
# Type: functional
# Set-up: scale not given: in the data most compounds retested in dose-response had high values
# Conditions: 5 µM
row,Structure (SMILES),Percent Effect
1,O=C(c1ccccc1)N1CCO[C@@H]2CNC[C@@H]21,106.9%
2,CC(c1ccc(F)cc1)N1CCN(Cc2ccc(C#N)cc2)CC1 (configuration not stated),26.99%
3,c1cc(CN2CC[C@@H]3CN(c4cncnc4)C[C@@H]3C2)ccn1,100.2%
4,CN1CCO[C@H]2CN(C(=O)c3ccncc3F)C[C@H]21.O=C(O)C(F)(F)F,-9.265%
5,O=C(O)C(F)(F)F.O=C(O)C(F)(F)F.c1ccc(N2CCC3(COCCN(Cc4cccs4)C3)C2)nc1 (configuration not stated),103.3%
6,c1cc(CN2CCOCC3(CCNCC3)C2)ccn1,-46.48%
7,O=C1NCc2ccccc2CC12CCN(Cc1ccncc1Cl)C2 (configuration not stated),100.7%
8,Cc1noc(C)c1CN1CC[C@@H]2O[C@H](COCC(C)C)CC[C@@H]21.O=C(O)C(F)(F)F,9.009%
9,O=C(c1cn(Cc2ccccc2)c2ncccc12)N1CCOCC1,115.6%
10,Cc1cc(C)nc(N2CCCC2c2cccnc2)n1 (configuration not stated),-35.57%
11,Fc1cnc(N2C[C@H]3CN(Cc4cccc(F)c4)C[C@H]3C2)nc1.O=C(O)C(F)(F)F.O=C(O)C(F)(F)F,5.307%
12,CC(Cn1cccn1)NCc1nc(-c2cccs2)no1 (configuration not stated),-0.9937%
13,O=C1CCCN1CCN1CC=C(c2cnn(C3CCS(=O)(=O)C3)c2)CC1 (configuration not stated),-11.25%
14,O=C(O)C(F)(F)F.O=C(O)C(F)(F)F.O=C1N(c2cccnc2)CCC12CCCN(Cc1ccco1)C2 (configuration not stated),8.384%
15,O=C(O)C(F)(F)F.c1cnc(N2CCO[C@@H]3CN(Cc4ccoc4)C[C@@H]3C2)nc1,98.59%
16,O=C(Nc1cccnc1)[C@H]1CN(Cc2cccs2)C[C@H]2OCC[C@@H]12,-5.403%
17,CCC(=O)N1CCN(Cc2cnc(C)nc2)[C@H]2CS(=O)(=O)C[C@H]21,99.52%
18,Cc1noc(C)c1CN1C(=O)[C@H]2CC[C@@H]1CN(Cc1nccs1)C2,-3.876%
19,COCC(=O)NC(C)Cc1cccc(OC)c1 (configuration not stated),-11.91%
20,COCCN1CCN(c2cccc(C)n2)Cc2ccc(C)nc21.O=C(O)C(F)(F)F.O=C(O)C(F)(F)F,115.7%
21,CC(C)(CNc1ccc(C#N)c(C(F)(F)F)c1)C(N)=O,-0.8311%
22,Cc1noc(C)c1CN1C(=O)[C@H]2CC[C@@H]1CN(Cc1ncc[nH]1)C2,-9.267%

row,Structure (SMILES),Percent Effect
1,CC(C)c1cc(CN2CCN(c3cccnc3)CC2)n(C)n1,9.429%
2,NC(=O)C1CN(C(=O)Cc2cccnc2)CCN(C2CCOCC2)C1 (configuration not stated),108.4%
3,O=C(O)C(F)(F)F.O=C(O)C(F)(F)F.O=S(=O)(C1CC1)N1CCC2(CC1)CN(Cc1ccccn1)CCO2,101%
4,CCc1nc(CN2CCN(C(=O)Cc3c(C)noc3C)CC2)cs1,0.6841%
5,COc1cc(N2C[C@H]3CN(Cc4ccccn4)C[C@H]3C2)ncn1.O=C(O)C(F)(F)F,127.8%
6,O=C1CSC(c2ccncc2)c2c[nH]nc2N1 (configuration not stated),107.2%
7,CCOC(=O)[C@@H]1[C@@H](c2ccccc2)CN2CCN(C(C)=O)C[C@H]12,87.07%
8,O=C(O)C(F)(F)F.O=C(O)C(F)(F)F.c1cncc(CO[C@H]2CC[C@H]3[C@@H]2OCCN3C2CCOCC2)c1,-9.441%
9,CC[C@H]1CN2CC[C@H]1C[C@@H]2CNCc1ccc(OC(F)(F)F)cc1,-1.711%
10,COCCN1CCO[C@H]2CN(Cc3cccc(C)n3)C[C@H]21.O=C(O)C(F)(F)F.O=C(O)C(F)(F)F,106.4%
11,CC[C@]12CN3C[C@](CC)(CN(C1)C3c1[nH]c(=O)[nH]c(=O)c1C)C2=O (some centres not stated),112.4%
12,CC(C)(C)n1cc(C2=CCN(CCNC(=O)c3ccccc3)CC2)cn1,-2.502%
13,Cc1csc([C@H]2C[C@H]3CN(Cc4cc(C)on4)CC[C@@H]3O2)n1.O=C(O)C(F)(F)F,122.4%
14,Cc1nc(CN2CCN(C(=O)Cc3cccc(Cl)c3)CC2)no1,6.745%
15,c1cc(CN2CCSC3(CCCCC3)C2)no1,-28.1%
16,Cc1nc(CC(=O)N2CCCC[C@H](N(C)C)C2)cs1,105.8%
17,CC(C)N1CCO[C@H]2CN(C(=O)Cc3ccsc3)C[C@H]21.O=C(O)C(F)(F)F,16.26%
18,CC(Cn1cncn1)NCc1ccc2nonc2c1 (configuration not stated),-26.41%
19,Cc1ccc(N2C[C@H]3CCN(Cc4ccncc4)C[C@H]3C2)nn1.O=C(O)C(F)(F)F,106.9%
20,Cc1ccccc1CNC(Cn1cncn1)c1ccccc1 (configuration not stated),16.93%
21,Cc1cc(C)c(CNc2nc3ccccc3cc2CO)c(=O)[nH]1,34.93%
22,O=C(c1cnc(-c2ccccc2)s1)N1CCC2(CC1)OCCO2,-4.517%

row,Structure (SMILES),Percent Effect
1,COc1cc(N2C[C@H]3CCN(CCN4CCCC4)C[C@H]3C2)ncn1.O=C(O)C(F)(F)F.O=C(O)C(F)(F)F,-9.875%
2,Cc1nc(COC[C@H]2CC[C@H]3NCC[C@H]3O2)cs1.Cl.Cl,-19.37%
3,Cc1ccc(N2CC[C@@H]3CN(Cc4cc[nH]n4)C[C@@H]3C2)nn1.O=C(O)C(F)(F)F,-9.951%
4,c1ccc(COC[C@H]2CC[C@H]3[C@H](CCN3Cc3ccco3)O2)nc1,102.6%
5,CC(C)N1CC[C@@H]2OC[C@H](C(=O)Nc3cccnc3)C[C@@H]2C1.O=C(O)C(F)(F)F.O=C(O)C(F)(F)F,84.8%
6,O=C(COc1ccccc1)N1C[C@@H](O)[C@H](N2CCCC2)C1.O=CO,3.295%
7,O=C(O)C(F)(F)F.O=C(O)C(F)(F)F.O=C(O)C(F)(F)F.c1cnc(NC[C@H]2OC[C@@H]3CCN(Cc4nccs4)C[C@@H]32)nc1,101%
8,CC(C)OCCNC1(c2ccc(Cl)cc2)CCOCC1,3.7%
9,Cc1ccc(Cl)cc1-n1nnnc1C1(N2CCCC2)CCCCC1,-13.17%
10,Cc1nc(CN2C[C@@H]3CN(C(=O)c4ccncc4)C[C@@H]3C2)cs1,103.2%
11,O=C(O)C(F)(F)F.O=C(O)C(F)(F)F.O=C(O)C(F)(F)F.O=C1N(c2cccnc2)CCC12CCCN(Cc1cccnc1)C2 (configuration not stated),-3.646%
12,Cc1ccc(N2CC[C@@H]3CN(Cc4cccc(C)n4)C[C@@H]3C2)nn1.O=C(O)C(F)(F)F,-3.12%
13,Cc1cccc(CN2C[C@@H]3OCCN(C)[C@@H]3C2)n1,7.406%
14,COCC(=O)NC(C)Cc1cccc(Br)c1 (configuration not stated),-14.37%
15,O=C1NC[C@H]2CN(Cc3nccs3)CCN12,4.843%
16,Cc1oc(-c2ccco2)nc1CC(=O)N1CCN(C2CCC2)CC1,0.04228%
17,NC(=O)CN1CCCCC1c1ccc(-n2ccnc2)nc1 (configuration not stated),114.9%
18,CC(C)N1[C@H](CN(C)C)C[C@@H]2CN(c3ncc(F)cn3)CC[C@@H]21.O=C(O)C(F)(F)F.O=C(O)C(F)(F)F.O=C(O)C(F)(F)F,3.695%
19,Cc1cc(CN2CC[C@H]3C[C@H](c4nc(C5CC5)cs4)O[C@@H]3C2)no1,106.7%
20,Cc1nc(COC[C@@H]2CC[C@H]3NCC[C@H]3O2)cs1.Cl.Cl,12.23%
21,Cc1nc(O)cc(CN2CC=C(c3cnn(-c4ccccc4)c3)CC2)n1,3.563%
22,CC(C)N1[C@H](Cn2cncn2)C[C@@H]2CNCC[C@@H]21.Cl.Cl,-6.101%

row,Structure (SMILES),Percent Effect
1,CCC(CC)C(=O)N1CCOC2(CNC2)C1,-30.77%
2,Cc1cccc(CN2C(=O)C[C@H]3[C@@H]2CCN3Cc2ccco2)n1.O=C(O)C(F)(F)F.O=C(O)C(F)(F)F,95.2%
3,CN1CCN(S(=O)(=O)C2CC2)Cc2cccnc21,113.9%
4,O=C(O)C(F)(F)F.c1cnc(N2CCOCC3(CCCN(Cc4cc[nH]n4)C3)C2)nc1 (configuration not stated),-14.28%
5,O=C(O)C(F)(F)F.O=C(O)C(F)(F)F.c1ccc(O[C@@H]2CO[C@@]3(CCCN(CC4CCOCC4)C3)C2)nc1,-10.07%
6,CC(C)CNC(=O)N1CCOC2(CCNCC2)C1,-1.344%
7,CCCN1CCN(C(=O)c2ccc(Cl)cn2)[C@H]2CS(=O)(=O)C[C@H]21,7.172%
8,O=C1NCCC12CN(CC1CC1)CC21CCNCC1 (configuration not stated),-8.947%
9,O=C(O)C(F)(F)F.O=C(c1ccncc1F)N1C[C@@H]2OCCN(CC3CC3)[C@@H]2C1,-13.64%
10,CC(C)[C@@H]1CN(C(=O)C2(c3ccccc3)CCN(C)CC2)C[C@H]1N(C)C,-1.656%
11,CCCN1CCN(C(=O)c2cnccc2C)[C@H]2CS(=O)(=O)C[C@H]21,-10.68%
12,CC(=O)N1C[C@H]2CNC[C@@]2(C(=O)NCCCOc2cccnc2)C1,-25.71%
13,CC(=O)C1(c2ccccc2)CCN(C(=O)CC2CNCCO2)CC1 (configuration not stated),5.115%
14,CC(Cn1cncn1)NCc1n[nH]c2c1CCCCC2 (configuration not stated),-17.11%
15,O=C(O)C(F)(F)F.O=C(O)C(F)(F)F.c1ccc(O[C@@H]2CN(Cc3nccs3)[C@@H]3CCCO[C@@H]32)nc1,-2.827%
16,O=C(O)C(F)(F)F.OCCN1CCOC2(CCCN(c3ncc(F)cn3)C2)C1 (configuration not stated),13%
17,CCS(=O)(=O)NC[C@]12COC[C@H]1CN(Cc1ccccn1)C2.O=C(O)C(F)(F)F.O=C(O)C(F)(F)F,3.316%
18,O=C(COc1ccc(Cl)cc1Cl)N1CCCSCC1CN1CCOCC1 (configuration not stated),-6.318%
19,c1ccc(CNc2ncc(CN3CC[C@H]4CC[C@@H](C3)N4)cn2)cc1,-14.93%
20,Cc1noc(C)c1CN1C[C@H]2CN(Cc3cccc(F)c3)C[C@H]2C1.O=C(O)C(F)(F)F.O=C(O)C(F)(F)F,97.06%
21,Cl.N#CC1(C(=O)NCC2CCC3(CCNCC3)O2)CC1 (configuration not stated),-12.24%
